About 330 (14%) of roughly 2,300 compounds showed activity. Not all results are given here. Values without a mark were called inactive.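 The calls were made as follows: active = median modified Z-score above 1.96; inactive = 1.96 or below.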
The compounds below were run on HepG2 Srxn1-GFP reporter cells (+30 nM CDDO-Me) (assay: Srxn1-GFP intensity median modified Z-score relative to plate median; higher = stronger NRF2 / oxidative stress reporter activation, active = hit call of the paper). Conditions: 10 µM; exposure time: 24h.
Procedure, shortened: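 HepG2 Srxn1-GFP BAC reporter cells (20,000 per well, 96-well plates) were co-exposed to an NRF2 activator at 30 nM and compound at 10 μM (≤0.1% DMSO) for 24 h in three replicate plates. After formaldehyde fixation and Hoechst staining, confocal images were analysed per cell for cytoplasmic GFP, excluding images with under 100 cells. The value is the median over replicates of the per-plate modified Z-score of GFP intensity. Scaling used 1.4826 × median absolute deviation.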

SMILES | Srxn1-GFP intensity median modified Z-score
COC(=O)/C=C/C(=O)OC [euspeclibcmpd923] | 6.34 (active)
CC1(C)OC2CC3C4CC(F)=C5CC(=O)CCC5(C)C4C(O)CC3(C)C2(C(=O)CO)O1 (stereo not given) [euspeclibcmpd1953] | -0.815
Oc1cc2c(cc1O)C1c3ccc(O)c(O)c3OCC1(O)C2 (stereo not given) [euspeclibcmpd1605] | -0.437
C[C@@H]1CC[C@H]2[C@@H](C)C(O)O[C@@H]3O[C@]4(C)CC[C@@H]1[C@]32OO4 (stereo not given in full) [euspeclibcmpd1251] | 3.33 (active)
C[C@H]1[C@H](OC(=O)CCC(=O)O)O[C@@H]2O[C@]3(C)CC[C@H]4[C@H](C)CC[C@@H]1[C@@]24OO3 [euspeclibcmpd985] | 11 (active)
N#Cc1ccc2[nH]cc(CCCCN3CCN(c4ccc5oc(C(N)=O)cc5c4)CC3)c2c1 [euspeclibcmpd2178] | 0.321
O=c1c(Cc2c(O)oc3ccccc3c2=O)c(O)oc2ccccc12 [euspeclibcmpd328] | -0.0638
NCCc1c[nH]cn1 [euspeclibcmpd147] | 0.0512
C=C[C@@]1(C)CC(=O)[C@@]2(O)[C@](C)(O1)[C@@H](OC(C)=O)[C@@H](O)C1C(C)(C)CC[C@H](O)[C@@]12C (stereo not given in full) [euspeclibcmpd604] | -1.15
CCCCCCCC/C=C/CCCCCCCCOP(=O)(O)OCC[N+](C)(C)C [euspeclibcmpd1773] | 1.28
CC(C)CCCC(C)[C@H]1CCC2C3CC=C4C[C@@H](OC(=O)c5ccccc5)CC[C@]4(C)C3CC[C@@]21C (stereo not given in full) [euspeclibcmpd2185] | -0.487
CC(=O)N=c1[nH]cc([N+](=O)[O-])s1 [euspeclibcmpd793] | 0.152
CC(=O)OCC(=O)[C@@]1(O)[C@@H](C)CC2C3CC=C4CC(=O)C=C[C@]4(C)[C@@]3(F)[C@@H](O)C[C@@]21C (stereo not given in full) [euspeclibcmpd2268] | 0.239
NC(Cc1cc(I)c(Oc2ccc(O)c(I)c2)c(I)c1)C(=O)O (stereo not given) [euspeclibcmpd346] | -0.0135
CCC(C)C(=N)C1NC(C(=O)NC(CC(C)C)C(=O)NC(CCC(=O)O)C(=O)NC(C(=O)NCCCCC2NC(=O)C(CC(N)=O)NC(=O)C(CC(=O)O)NC(=O)C(Cc3c[nH]cn3)NC(=O)C(Cc3ccccc3)NC(=O)C(C(C)CC)NC(=O)C(CCCN)NC2=O)C(C)CC)CS1 (stereo not given) [euspeclibcmpd30] | -0.458
CCNCC(O)COc1ccc(CCOC)cc1 (stereo not given) | 1.2
OC[C@H]1O[C@H](Oc2cc(O)cc(C=Cc3ccc(O)cc3)c2)[C@H](O)[C@@H](O)[C@@H]1O [euspeclibcmpd1401] | -0.514
O=C(O)c1cc(O)c(=O)c2c(O)c(O)c(O)cc2c1 [euspeclibcmpd1713] | -0.567
COc1cccc(OC)c1C(=O)NC1C(=O)N2C1SC(C)(C)C2C(=O)O (stereo not drawn) [euspeclibcmpd2201] | 0.364
NC(=O)N/N=C/c1ccc([N+](=O)[O-])o1 [euspeclibcmpd210] | 10.3 (active)
CC(=O)OCC(=O)[C@@]1(O)CCC2C3CC=C4CC(=O)C=CC4(C)C3[C@@H](O)C[C@@]21C (stereo not given in full) [euspeclibcmpd242] | -0.458
COc1[nH]cnc(=NS(=O)(=O)c2ccc(N)cc2)c1OC [euspeclibcmpd917] | -0.467
Cn1c(O)cc(-c2ccccc2)c1O [euspeclibcmpd796] | -0.502
CC1/C=C/C=C/C=C/C=C/C=C/C=C/C=C/C(OC2O[C@H](C)[C@@H](O)[C@H](N)[C@@H]2O)CC(O)C(C(=O)O)C(O)CC(=O)CC(O)CC(O)CC(O)CC(=O)CCCC(=O)CC(=O)OC1C(C)CC(C)C(O)CC(=O)c1ccc(N)cc1 (stereo not given in full) [euspeclibcmpd648] | 1.22
NC(=O)CCC(N)C(=O)O (stereo not given) [euspeclibcmpd1404] | -0.533
CN(C)CC/C=C1\c2ccccc2Sc2ccc(Cl)cc21 [euspeclibcmpd538] | -1.04
CN1CCC[C@H]1c1cccnc1 [euspeclibcmpd957] | 8.21 (active)
CC(=O)C(O)Nc1c(I)c(C(=O)NC(CO)CO)c(I)c(C(=O)NC(CO)CO)c1I (stereo not given) [euspeclibcmpd459] | -0.445

SMILES | Srxn1-GFP intensity median modified Z-score
CO[C@@H]1[C@@H](OC(N)=O)[C@@H](O)[C@H](Oc2ccc3c(=O)c(NC(=O)c4ccc(O)c(CC=C(C)C)c4)c(O)oc3c2C)OC1(C)C [euspeclibcmpd2334] | -0.255
O=C(CCc1ccc(O)cc1)c1c(O)cc(O)cc1O[C@@H]1O[C@H](CO)[C@@H](O)[C@H](O)[C@H]1O [euspeclibcmpd1493] | -0.343
C[C@H](CC(=O)C1OC1(C)C)[C@@H]1C(=O)C[C@@]2(C)C3=CCC4C(C)(C)[C@@H](O[C@@H]5OC[C@@H](O)[C@H](O)[C@H]5O)CC[C@@]45C[C@@]35[C@@H](O)C[C@]12C (stereo not given in full) [euspeclibcmpd2331] | 0.374
O=C(O)CN(CCN(CC(=O)O)CC(=O)O)CC(=O)O [euspeclibcmpd2457] | -0.0932
CC(C)c1nc(CN(C)C(=O)NC(C(=O)N[C@@H](Cc2ccccc2)C[C@H](O)[C@H](Cc2ccccc2)NC(=O)OCc2cncs2)C(C)C)cs1 (stereo partly drawn) [euspeclibcmpd486] | 0.333
CC(C)CCCC(C)C1CCC2C3CC[C@H]4C[C@@H](O)CC[C@]4(C)C3CC[C@]12C (stereo not given in full) [euspeclibcmpd2135] | 0.00623
COc1cc(C(=O)O)cc(OC)c1O | 1.18
COC1CC2CCC(C)C(O)(O2)C(=O)C(=O)N2CCCCC2C(=O)OC(C(C)CC2CCC(O)C(OC)C2)CC(=O)/C(C)=C/C(C)C(O)C(OC)C(=O)C(C)CC(C)/C=C/C=C/C=C/1C (stereo not given) [euspeclibcmpd645] | 2.8 (active)
CCC(CCC(C)[C@H]1CCC2C3CC=C4C[C@@H](OC(C)=O)CC[C@]4(C)C3CC[C@@]21C)C(C)C (stereo partly drawn) [euspeclibcmpd1595] | -0.573
COc1ccc(=NS(=O)(=O)c2ccc(N)cc2)[nH]n1 [euspeclibcmpd409] | -0.327
O=C(O)CN(CCN(CC(=O)O)CC(=O)O)CC(=O)O | 2.26 (active)
CCCCCC(CC(O)=NO)C(=O)NC(C(=O)N1CCCC1CO)C(C)C (stereo not given) [euspeclibcmpd1993] | 11.7 (active)
O=c1ccn([C@@H]2O[C@H](CO)[C@@H](O)[C@H]2O)c(=O)[nH]1 [euspeclibcmpd2258] | -0.304
COc1cc(/C=C/C(=O)N2CC=CCC2=O)cc(OC)c1OC [euspeclibcmpd1434] | 1.01
CC(=O)OCC(=O)[C@@]1(O)[C@H](OC(C)=O)CC2C3CC=C4CC(=O)C=C[C@]4(C)[C@@]3(F)[C@@H](O)C[C@@]21C (stereo not given in full) [euspeclibcmpd1284] | -0.169
COC=C1CS[C@@H]2C(=NC(=O)C(NOC)c3csc(=N)[nH]3)C(=O)N2C1C(=O)OC(C)OC(=O)OC(C)C (stereo not given in full) [euspeclibcmpd832] | -0.299
CC(=O)NC(CS)C(=O)O (stereo not given) [euspeclibcmpd14] | -0.532
CCCCCCOC(=O)N=C(N)c1ccc(NCc2nc3cc(C(=O)N(CCC(=O)OCC)c4ccccn4)ccc3n2C)cc1 [euspeclibcmpd2169] | 0.57
O=C(CCCl)NCCc1ccccc1 [euspeclibcmpd2364] | 0.0303
CC(C)(C)OC(=O)N1[C@H](CNCC(=O)NCC2CC2)COC1(C)C | 0.298
NC[C@H]1O[C@H](OC2[C@@H](N)C[C@@H](N)[C@H](O[C@H]3O[C@H](CO)[C@@H](O)[C@H](N)[C@H]3O)[C@H]2O)[C@H](O)[C@@H](O)[C@@H]1O (stereo not given in full) [euspeclibcmpd168] | -0.199
COC(=O)C1OC(=O)C2OC23[C@@]1(C)CCC1[C@]2(C)C(C[C@@H](O)[C@]13C)C(C)(C)[C@H](OC(C)=O)C[C@@H]2OC(C)=O (stereo not given in full) [euspeclibcmpd2102] | -0.135
COc1cc(C(=O)O)cc(OC)c1O [euspeclibcmpd1648] | 0.178
CC(C)(O)[C@@H]1CC[C@](C)([C@H]2[C@@H](O)C[C@@]3(C)C4C[C@H](O[C@@H]5O[C@H](CO)[C@@H](O)[C@H](O)[C@H]5O)C5C(C)(C)[C@@H](O[C@@H]6OC[C@@H](O)[C@H](O)[C@H]6O)CC[C@@]56C[C@@]46CC[C@]23C)O1 (stereo not given in full) [euspeclibcmpd1691] | -0.304
Cc1cc(O)c2c(O)c3c(O)cccc3cc2c1 [euspeclibcmpd2068] | 2.58 (active)
CC(C)C(C)/C=C/C(C)C1CCC2C3=CC=C4CC(O)CCC4(C)C3CCC21C (stereo not given) [euspeclibcmpd1597] | 5.02 (active)
COc1cc(C)c2c(c1C=O)Oc1c(c(C)c(O)c3c(O)oc(O)c13)OC2=O [euspeclibcmpd1947] | 0.6

Source: the supplement of paper PMC10498489
